# What was measured:
# Assay in all cases: DAPPL (digital affinity profiling via proximity ligation, sequencing); 10 mM Tris-HCl pH 7.5, 50 mM NaCl, 1 mM DTT, 4% glycerol, room temperature, 30 min; GST-TFs on glutathione beads, 16-mer random dsDNA library, 0.1% formaldehyde crosslink after washing; high values mean tight binding
# FEV = target: T1, FEV (Homo sapiens, UniProt Q99581 1-238); settings: protein: recombinant; tags: N-terminal GST; dsDNA, one strand shown
# T1 sequence: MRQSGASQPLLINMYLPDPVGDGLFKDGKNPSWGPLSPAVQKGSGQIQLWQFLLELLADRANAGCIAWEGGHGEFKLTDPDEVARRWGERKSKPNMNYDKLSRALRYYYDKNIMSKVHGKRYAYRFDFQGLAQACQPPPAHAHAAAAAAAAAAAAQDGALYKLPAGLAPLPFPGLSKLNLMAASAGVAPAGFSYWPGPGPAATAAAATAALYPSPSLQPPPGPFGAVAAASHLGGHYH
# Outline: (§1)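 After expression in yeast as GST fusions, human transcription factors were bound to glutathione beads, DNA-barcoded and mixed with a tag-only sample. The pools were incubated with 200 nmole of a 16-mer random double-stranded DNA library in Tris/NaCl/DTT/glycerol buffer (30 min, room temperature), washed and crosslinked with 0.1% formaldehyde. Proximity ligation with BsaI/T4 ligase ran for 1 h at 37 °C, before PCR amplification and sequencing on an Illumina NextSeq500. Binding signal is a hexamer's read frequency for a factor divided by its frequency for the tag-only sample.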
# ETV5 = ETV5 (Homo sapiens, UniProt P41161 1-510); settings: protein: recombinant; tags: N-terminal GST; dsDNA, one strand shown
# Sequence of ETV5 (P41161 whole entry): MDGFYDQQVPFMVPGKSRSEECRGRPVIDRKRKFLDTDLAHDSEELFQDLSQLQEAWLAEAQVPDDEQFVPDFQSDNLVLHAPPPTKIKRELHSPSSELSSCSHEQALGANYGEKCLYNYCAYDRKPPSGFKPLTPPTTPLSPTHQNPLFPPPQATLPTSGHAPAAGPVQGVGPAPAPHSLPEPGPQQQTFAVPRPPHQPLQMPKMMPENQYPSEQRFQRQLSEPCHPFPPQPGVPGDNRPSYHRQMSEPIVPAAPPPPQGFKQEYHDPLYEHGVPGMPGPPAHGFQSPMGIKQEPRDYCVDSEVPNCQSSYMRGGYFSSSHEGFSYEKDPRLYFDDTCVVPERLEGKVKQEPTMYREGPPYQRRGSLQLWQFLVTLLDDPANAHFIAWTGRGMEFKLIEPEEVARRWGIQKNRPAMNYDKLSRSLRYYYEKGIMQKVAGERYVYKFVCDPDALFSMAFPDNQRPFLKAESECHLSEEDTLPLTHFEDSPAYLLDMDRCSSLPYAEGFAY
# Outline: as §1
# HSF1 = HSF1 (Homo sapiens, UniProt Q00613 1-529); settings: protein: recombinant; tags: N-terminal GST; chain copies: 3; dsDNA, one strand shown
# Sequence of HSF1 (Q00613 whole entry): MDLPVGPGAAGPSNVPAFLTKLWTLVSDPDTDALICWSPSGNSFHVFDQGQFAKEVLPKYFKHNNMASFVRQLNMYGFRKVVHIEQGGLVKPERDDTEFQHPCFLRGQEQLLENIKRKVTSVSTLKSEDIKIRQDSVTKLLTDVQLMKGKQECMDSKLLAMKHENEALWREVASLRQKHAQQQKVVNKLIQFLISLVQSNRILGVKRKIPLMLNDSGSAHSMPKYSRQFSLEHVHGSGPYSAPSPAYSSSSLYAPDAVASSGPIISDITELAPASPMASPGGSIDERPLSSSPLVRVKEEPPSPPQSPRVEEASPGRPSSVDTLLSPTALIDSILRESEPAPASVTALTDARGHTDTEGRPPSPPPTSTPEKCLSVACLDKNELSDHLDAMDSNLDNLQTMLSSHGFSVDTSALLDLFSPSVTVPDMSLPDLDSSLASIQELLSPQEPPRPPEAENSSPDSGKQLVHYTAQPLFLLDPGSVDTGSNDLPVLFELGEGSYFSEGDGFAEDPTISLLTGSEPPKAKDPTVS
# Outline: as §1
# SPIC = target: T2, SPIC (Homo sapiens, UniProt Q8N5J4 1-248); settings: protein: recombinant; tags: N-terminal GST; dsDNA, one strand shown
# T2 sequence: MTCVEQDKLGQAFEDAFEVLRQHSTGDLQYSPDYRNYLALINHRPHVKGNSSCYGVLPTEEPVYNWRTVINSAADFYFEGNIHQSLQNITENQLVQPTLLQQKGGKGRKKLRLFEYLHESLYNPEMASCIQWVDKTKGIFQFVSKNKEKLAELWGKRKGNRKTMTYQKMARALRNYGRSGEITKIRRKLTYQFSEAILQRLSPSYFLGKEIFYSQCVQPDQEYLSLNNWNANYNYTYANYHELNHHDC
# Outline: as §1
# ELF4 = ELF4 (Homo sapiens, UniProt Q99607 1-663); settings: protein: recombinant; tags: N-terminal GST; dsDNA, one strand shown
# Sequence of ELF4 (Q99607 whole entry): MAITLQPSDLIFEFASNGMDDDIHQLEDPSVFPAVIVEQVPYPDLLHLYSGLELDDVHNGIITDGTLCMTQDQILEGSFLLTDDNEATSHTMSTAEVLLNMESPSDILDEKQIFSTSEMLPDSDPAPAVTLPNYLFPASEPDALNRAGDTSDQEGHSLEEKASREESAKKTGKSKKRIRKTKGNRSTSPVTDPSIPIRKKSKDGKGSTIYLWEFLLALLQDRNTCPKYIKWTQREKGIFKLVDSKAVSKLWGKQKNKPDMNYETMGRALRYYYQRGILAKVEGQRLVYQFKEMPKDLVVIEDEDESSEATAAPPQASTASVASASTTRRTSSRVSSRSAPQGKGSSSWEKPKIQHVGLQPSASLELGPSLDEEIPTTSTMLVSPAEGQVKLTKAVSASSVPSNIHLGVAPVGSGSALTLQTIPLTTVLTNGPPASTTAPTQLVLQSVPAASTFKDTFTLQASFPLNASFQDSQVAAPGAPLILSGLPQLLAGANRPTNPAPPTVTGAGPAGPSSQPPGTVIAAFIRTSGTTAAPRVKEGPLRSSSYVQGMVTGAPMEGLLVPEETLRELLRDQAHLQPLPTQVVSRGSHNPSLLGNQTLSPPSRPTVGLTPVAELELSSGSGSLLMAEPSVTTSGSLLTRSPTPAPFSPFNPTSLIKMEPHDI
# Outline: as §1
# ELK4 = target: T3, ELK4 (Homo sapiens, UniProt P28324-2 1-405); settings: protein: recombinant; tags: N-terminal GST; dsDNA, one strand shown
# T3 sequence: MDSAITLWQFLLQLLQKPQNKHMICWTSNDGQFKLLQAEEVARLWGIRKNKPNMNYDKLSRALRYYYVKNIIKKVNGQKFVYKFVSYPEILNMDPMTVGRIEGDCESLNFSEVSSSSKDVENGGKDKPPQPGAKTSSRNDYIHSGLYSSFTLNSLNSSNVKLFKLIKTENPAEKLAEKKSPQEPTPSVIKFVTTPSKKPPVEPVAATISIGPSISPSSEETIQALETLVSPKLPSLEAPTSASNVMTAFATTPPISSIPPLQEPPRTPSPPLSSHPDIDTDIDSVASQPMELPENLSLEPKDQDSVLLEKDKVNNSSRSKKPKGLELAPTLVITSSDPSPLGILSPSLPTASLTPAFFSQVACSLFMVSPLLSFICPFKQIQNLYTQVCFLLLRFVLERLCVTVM
# Outline: as §1
# ETV2 = target: T4, ETV2 (Homo sapiens, UniProt O00321 1-342); settings: protein: recombinant; tags: N-terminal GST; dsDNA, one strand shown
# T4 sequence: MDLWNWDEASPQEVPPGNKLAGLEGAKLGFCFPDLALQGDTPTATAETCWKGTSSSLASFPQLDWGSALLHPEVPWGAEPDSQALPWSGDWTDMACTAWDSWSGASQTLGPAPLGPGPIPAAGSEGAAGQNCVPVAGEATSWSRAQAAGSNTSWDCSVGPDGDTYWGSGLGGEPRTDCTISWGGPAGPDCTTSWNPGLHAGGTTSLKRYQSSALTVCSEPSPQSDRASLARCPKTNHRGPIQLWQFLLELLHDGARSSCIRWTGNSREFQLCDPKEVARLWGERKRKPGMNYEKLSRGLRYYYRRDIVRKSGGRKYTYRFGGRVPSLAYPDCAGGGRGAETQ
# Outline: as §1
# ELF3 = target: T5, ELF3 (Homo sapiens, UniProt P78545 1-371); settings: protein: recombinant; tags: N-terminal GST; dsDNA, one strand shown
# T5 sequence: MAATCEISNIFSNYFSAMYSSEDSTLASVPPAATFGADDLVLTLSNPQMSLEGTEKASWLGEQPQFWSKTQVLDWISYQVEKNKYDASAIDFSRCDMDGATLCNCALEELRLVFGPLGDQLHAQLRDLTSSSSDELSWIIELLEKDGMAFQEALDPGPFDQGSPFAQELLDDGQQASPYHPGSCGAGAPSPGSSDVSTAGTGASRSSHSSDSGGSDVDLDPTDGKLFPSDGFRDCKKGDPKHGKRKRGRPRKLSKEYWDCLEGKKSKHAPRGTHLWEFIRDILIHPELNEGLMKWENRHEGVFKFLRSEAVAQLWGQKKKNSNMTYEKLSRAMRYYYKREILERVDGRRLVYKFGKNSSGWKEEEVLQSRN
# Outline: as §1
# CRX = CRX (Homo sapiens, UniProt O43186 1-299); settings: protein: recombinant; tags: N-terminal GST; dsDNA, one strand shown
# Sequence of CRX (O43186 whole entry): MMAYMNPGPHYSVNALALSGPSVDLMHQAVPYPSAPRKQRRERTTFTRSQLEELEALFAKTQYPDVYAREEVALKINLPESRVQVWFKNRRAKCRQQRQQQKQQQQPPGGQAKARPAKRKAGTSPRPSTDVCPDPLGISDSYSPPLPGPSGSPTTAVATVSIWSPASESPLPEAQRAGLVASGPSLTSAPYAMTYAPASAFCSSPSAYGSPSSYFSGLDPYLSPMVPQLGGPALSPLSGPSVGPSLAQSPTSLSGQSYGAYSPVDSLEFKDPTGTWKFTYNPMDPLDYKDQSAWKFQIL
# Outline: as §1
# ETV1 = ETV1 (Homo sapiens, UniProt P50549 1-477); settings: protein: recombinant; tags: N-terminal GST; dsDNA, one strand shown
# Sequence of ETV1 (P50549 whole entry): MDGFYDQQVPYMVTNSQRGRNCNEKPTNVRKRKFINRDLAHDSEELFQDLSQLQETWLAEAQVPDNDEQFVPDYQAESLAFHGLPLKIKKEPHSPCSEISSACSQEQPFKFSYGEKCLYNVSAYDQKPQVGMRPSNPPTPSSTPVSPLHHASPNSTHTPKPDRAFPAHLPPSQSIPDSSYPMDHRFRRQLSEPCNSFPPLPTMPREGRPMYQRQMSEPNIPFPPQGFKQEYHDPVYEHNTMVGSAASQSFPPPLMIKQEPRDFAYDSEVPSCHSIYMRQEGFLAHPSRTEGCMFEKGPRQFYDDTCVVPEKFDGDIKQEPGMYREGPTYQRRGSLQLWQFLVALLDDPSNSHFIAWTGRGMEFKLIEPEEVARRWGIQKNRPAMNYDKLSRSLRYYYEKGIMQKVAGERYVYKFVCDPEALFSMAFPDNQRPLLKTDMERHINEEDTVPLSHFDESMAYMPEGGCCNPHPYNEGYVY
# Outline: as §1
# ERF = target: T6, ERF (Homo sapiens, UniProt P50548 1-548); settings: protein: recombinant; tags: N-terminal GST; dsDNA, one strand shown
# T6 sequence: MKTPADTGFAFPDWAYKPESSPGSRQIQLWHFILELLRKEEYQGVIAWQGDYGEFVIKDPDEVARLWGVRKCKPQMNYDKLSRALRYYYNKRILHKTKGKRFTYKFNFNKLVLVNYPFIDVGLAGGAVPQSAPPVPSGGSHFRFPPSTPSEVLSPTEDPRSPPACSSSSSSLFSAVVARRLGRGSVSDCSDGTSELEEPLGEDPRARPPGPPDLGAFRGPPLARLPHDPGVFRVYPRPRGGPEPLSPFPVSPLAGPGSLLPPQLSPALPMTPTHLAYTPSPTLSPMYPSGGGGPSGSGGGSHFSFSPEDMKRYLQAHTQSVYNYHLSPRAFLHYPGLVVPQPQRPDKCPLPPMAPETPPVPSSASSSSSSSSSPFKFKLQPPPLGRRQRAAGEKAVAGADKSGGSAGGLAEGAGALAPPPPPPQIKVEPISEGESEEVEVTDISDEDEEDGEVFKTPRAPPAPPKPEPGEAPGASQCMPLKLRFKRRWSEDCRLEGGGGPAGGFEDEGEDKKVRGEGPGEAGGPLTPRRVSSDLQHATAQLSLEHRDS
# Outline: as §1
# ETV3L = target: T7, ETV3L (Homo sapiens, UniProt Q6ZN32 1-361); settings: protein: recombinant; tags: N-terminal GST; dsDNA, one strand shown
# T7 sequence: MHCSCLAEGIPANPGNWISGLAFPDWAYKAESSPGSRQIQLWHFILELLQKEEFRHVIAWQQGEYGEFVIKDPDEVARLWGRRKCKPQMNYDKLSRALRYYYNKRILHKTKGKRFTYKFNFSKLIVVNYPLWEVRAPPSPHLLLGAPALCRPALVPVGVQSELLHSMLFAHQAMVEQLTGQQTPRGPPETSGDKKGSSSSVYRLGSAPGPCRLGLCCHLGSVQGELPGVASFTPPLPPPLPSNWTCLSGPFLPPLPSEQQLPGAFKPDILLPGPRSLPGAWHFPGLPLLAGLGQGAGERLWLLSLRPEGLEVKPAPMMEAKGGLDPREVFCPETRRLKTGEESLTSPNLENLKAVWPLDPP
# Outline: as §1
# ETS2 = target: T8, ETS2 (Homo sapiens, UniProt P15036 1-469); settings: protein: recombinant; tags: N-terminal GST; dsDNA, one strand shown
# T8 sequence: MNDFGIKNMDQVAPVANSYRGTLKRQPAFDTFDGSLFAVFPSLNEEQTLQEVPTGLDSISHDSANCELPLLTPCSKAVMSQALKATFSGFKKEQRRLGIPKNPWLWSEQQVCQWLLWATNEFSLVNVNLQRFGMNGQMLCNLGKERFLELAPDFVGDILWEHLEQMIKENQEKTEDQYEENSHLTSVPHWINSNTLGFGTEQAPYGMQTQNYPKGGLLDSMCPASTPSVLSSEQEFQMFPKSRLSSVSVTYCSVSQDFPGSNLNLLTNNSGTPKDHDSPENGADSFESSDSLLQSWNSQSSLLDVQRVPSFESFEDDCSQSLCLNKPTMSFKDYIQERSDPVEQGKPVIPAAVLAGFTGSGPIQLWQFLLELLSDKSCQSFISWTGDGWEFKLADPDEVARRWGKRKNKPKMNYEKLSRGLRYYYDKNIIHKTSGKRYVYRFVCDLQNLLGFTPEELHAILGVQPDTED
# Outline: as §1
# SPDEF = target: T9, SPDEF (Homo sapiens, UniProt O95238 1-335); settings: protein: recombinant; tags: N-terminal GST; dsDNA, one strand shown
# T9 sequence: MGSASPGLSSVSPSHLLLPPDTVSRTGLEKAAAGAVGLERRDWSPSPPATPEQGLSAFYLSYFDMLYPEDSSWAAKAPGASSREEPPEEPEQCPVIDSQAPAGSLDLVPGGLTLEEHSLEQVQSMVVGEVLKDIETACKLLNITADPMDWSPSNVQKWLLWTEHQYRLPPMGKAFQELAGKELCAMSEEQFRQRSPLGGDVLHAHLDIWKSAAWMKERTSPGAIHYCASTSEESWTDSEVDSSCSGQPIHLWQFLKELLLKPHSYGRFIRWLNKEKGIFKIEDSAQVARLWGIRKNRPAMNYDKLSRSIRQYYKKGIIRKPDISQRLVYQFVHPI
# Outline: as §1
# ETV7 = target: T10, ETV7 (Homo sapiens, UniProt Q9Y603 1-341); settings: protein: recombinant; tags: N-terminal GST; dsDNA, one strand shown
# T10 sequence: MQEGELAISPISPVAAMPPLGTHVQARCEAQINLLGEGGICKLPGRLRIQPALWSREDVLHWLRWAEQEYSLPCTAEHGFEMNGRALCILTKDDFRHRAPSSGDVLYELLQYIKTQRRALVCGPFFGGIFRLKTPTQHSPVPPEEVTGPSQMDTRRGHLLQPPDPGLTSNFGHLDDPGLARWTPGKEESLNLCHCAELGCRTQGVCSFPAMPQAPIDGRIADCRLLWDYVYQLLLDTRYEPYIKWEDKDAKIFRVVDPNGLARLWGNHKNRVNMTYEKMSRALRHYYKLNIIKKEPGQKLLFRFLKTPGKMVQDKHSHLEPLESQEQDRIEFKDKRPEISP
# Outline: as §1
# ELF5 = target: T11, ELF5 (Homo sapiens, UniProt Q9UKW6-2 1-255); settings: protein: recombinant; tags: N-terminal GST; dsDNA, one strand shown
# T11 sequence: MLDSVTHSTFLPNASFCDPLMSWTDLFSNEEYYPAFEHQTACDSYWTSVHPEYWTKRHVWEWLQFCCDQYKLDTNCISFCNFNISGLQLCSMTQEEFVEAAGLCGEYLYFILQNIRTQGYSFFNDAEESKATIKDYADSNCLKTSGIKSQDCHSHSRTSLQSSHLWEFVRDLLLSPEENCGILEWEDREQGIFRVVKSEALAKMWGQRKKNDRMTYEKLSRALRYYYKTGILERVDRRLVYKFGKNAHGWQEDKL
# Outline: as §1
# ETV3 = target: T12, ETV3 (Homo sapiens, UniProt P41162-2 1-143); settings: protein: recombinant; tags: N-terminal GST; dsDNA, one strand shown
# T12 sequence: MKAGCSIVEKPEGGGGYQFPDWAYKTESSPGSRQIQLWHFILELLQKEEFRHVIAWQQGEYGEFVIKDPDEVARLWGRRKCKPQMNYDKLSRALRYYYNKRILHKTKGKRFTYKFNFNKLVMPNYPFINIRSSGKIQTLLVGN
# Outline: as §1
# ETV6 = ETV6 (Homo sapiens, UniProt P41212 1-452); settings: protein: recombinant; tags: N-terminal GST; dsDNA, one strand shown
# Sequence of ETV6 (P41212 whole entry): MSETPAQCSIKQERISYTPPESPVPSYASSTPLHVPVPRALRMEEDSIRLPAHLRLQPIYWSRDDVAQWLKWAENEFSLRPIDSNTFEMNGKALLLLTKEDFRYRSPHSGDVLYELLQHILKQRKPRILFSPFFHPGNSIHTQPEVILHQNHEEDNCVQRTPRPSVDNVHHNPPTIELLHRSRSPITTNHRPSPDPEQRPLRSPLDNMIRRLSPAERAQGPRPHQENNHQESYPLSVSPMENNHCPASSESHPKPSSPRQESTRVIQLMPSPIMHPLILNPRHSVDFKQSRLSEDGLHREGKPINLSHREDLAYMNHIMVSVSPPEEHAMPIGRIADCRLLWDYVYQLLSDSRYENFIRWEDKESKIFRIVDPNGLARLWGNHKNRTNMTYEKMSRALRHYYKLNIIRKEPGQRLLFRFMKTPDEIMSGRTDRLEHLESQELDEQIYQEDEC
# Outline: as §1
sequence,measurement,setting,value
TCATCC,binding signal,FEV,"1.4 fold enrichment (6-mer frequency, TF over GST control)"
same,binding signal,ETV5,"1.35 fold enrichment (6-mer frequency, TF over GST control)"
same,binding signal,HSF1,"1.38 fold enrichment (6-mer frequency, TF over GST control)"
same,binding signal,SPIC,"1.39 fold enrichment (6-mer frequency, TF over GST control)"
same,binding signal,ELF4,"1.36 fold enrichment (6-mer frequency, TF over GST control)"
same,binding signal,ELK4,"1.24 fold enrichment (6-mer frequency, TF over GST control)"
same,binding signal,ETV2,"1.44 fold enrichment (6-mer frequency, TF over GST control)"
same,binding signal,ELF3,"1.49 fold enrichment (6-mer frequency, TF over GST control)"
same,binding signal,CRX,"1.65 fold enrichment (6-mer frequency, TF over GST control)"
same,binding signal,ETV1,"1.35 fold enrichment (6-mer frequency, TF over GST control)"
same,binding signal,ERF,"1.2 fold enrichment (6-mer frequency, TF over GST control)"
same,binding signal,ETV3L,"1.42 fold enrichment (6-mer frequency, TF over GST control)"
same,binding signal,ETS2,"1.35 fold enrichment (6-mer frequency, TF over GST control)"
same,binding signal,SPDEF,"1.85 fold enrichment (6-mer frequency, TF over GST control)"
same,binding signal,ETV7,"1.24 fold enrichment (6-mer frequency, TF over GST control)"
same,binding signal,ELF5,"1.6 fold enrichment (6-mer frequency, TF over GST control)"
same,binding signal,ETV3,"1.55 fold enrichment (6-mer frequency, TF over GST control)"
same,binding signal,ETV6,"1.38 fold enrichment (6-mer frequency, TF over GST control)"
